High-throughput results: PubChem BioAssay, several laboratories
A selection: hits, their analogues and other compounds. The true share with any hit is near 4.7%.
EBI2 block = EBI2 receptor antagonists, beta-arrestin recruitment, primary screen, cell-based, luminescence, 7a,25-OHC stimulation, uHTS | 7a,25-OHC stimulated | inhibition, % at 5 µM | 360,000 compounds, 0.81% hits | AID 651636, 2012; in the data active means inhibition above about 38%;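 further: enzyme fragment complementation signal reports receptor beta-arrestin coupling in cells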
Target sequence (P32249 whole entry, looked up, the tested form may be a part): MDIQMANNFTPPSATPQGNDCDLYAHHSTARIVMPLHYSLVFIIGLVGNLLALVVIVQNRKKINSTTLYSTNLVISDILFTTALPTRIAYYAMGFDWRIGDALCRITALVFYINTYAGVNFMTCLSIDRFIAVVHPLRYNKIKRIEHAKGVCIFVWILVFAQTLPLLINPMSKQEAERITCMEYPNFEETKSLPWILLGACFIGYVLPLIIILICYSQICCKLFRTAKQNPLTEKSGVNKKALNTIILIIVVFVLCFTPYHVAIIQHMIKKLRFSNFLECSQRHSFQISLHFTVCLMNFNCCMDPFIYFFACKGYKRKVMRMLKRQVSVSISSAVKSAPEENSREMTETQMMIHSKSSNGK
TIM10 inh = growth inhibitors of isogenic TIM10 control yeast, primary screen, counter-screen for tim10-1 yeast inhibitor project, luminescence, uHTS | S. cerevisiae TIM10 strain growth, BacTiter-Glo luminescence, 24 h | inhibition, % at 10 µM | 330,000 compounds, 1.4% hits | AID 463195, 2010;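 active means inhibition of 40% or more at the single tested concentration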;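 further: wild-type TIM10 isogenic control strain grown at permissive 25 °C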
SKKanGAS inh = S. pyogenes SKKanGAS growth inhibitors in kanamycin, primary screen, streptokinase expression inhibitor project, SKKanGAS strain, BacTiter-Glo luminescence | 6 h | 300,000 compounds, 1.3% hits | inhibition, % at 7.5 µM | AID 1662, 2009;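 active means mean replicate score, as percent of positive control median, at least 50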;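 further: strain carries kanamycin resistance gene driven by streptokinase promoter and grows in 40 µg/ml kanamycin; loss of luminescence reflects streptokinase promoter inhibition or plain growth inhibition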
tim23-1 inh = growth inhibitors of tim23-1 mutant yeast, primary screen, luminescence, uHTS | AID 463212, 2010 | inhibition, % at 20 µM | 330,000 compounds, 1.3% hits | S. cerevisiae tim23-1 growth, BacTiter-Glo luminescence, 24 h;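 active means growth inhibition of the mutant yeast at or above 50%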;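 further: temperature-sensitive mutant grown at 25 °C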
tim10-1 inh = growth inhibitors of tim10-1 mutant yeast, primary screen, luminescence, uHTS | S. cerevisiae tim10-1 ts strain growth, BacTiter-Glo, 24 h | inhibition, % at 20 µM | 330,000 compounds, 2.2% hits | AID 463190, 2010;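 active means inhibition of at least 40%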;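 further: mutant grown at 25 °C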
PfHsp90 yeast 2 = growth inhibition of PfHsp90-expressing yeast, primary screen, antimalarial PfHsp90 inhibitor project, S. cerevisiae, BacTiter-Glo luminescence, single point, set 2. inhibition, % at 9.4 µM. AID 504621, 2011. BacTiter-Glo ATP, 48 h; yeast lacking PDR1 and PDR3 efflux regulators. 310,000 compounds, 0.32% hits;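 active means every replicate shows inhibition above about 80%, whatever the replicate mean, limit read from the data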
EBI2 conf = EBI2 antagonist hit retest, beta-arrestin, confirmation, cell-based, single concentration, luminescence, 7a,25-OHC stimulation. shares compounds with EBI2 block. 7a,25-OHC antagonism. inhibition, % at 5 µM. 2,400 compounds, 29% hits. AID 651997, 2013;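 active means inhibition of at least 50%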
EBI2 ag = EBI2 agonist activity of antagonist hits, confirmation, counter-screen for EBI2 antagonist project, cell-based, single concentration, agonist mode, luminescence; EBI2-expressing cells, 60 min; 0% vehicle, 100% 7α,25-dihydroxycholesterol control; AID 652000, 2013; shares compounds with EBI2 block; activation, % at 5 µM; 2,400 tested, under 10 active;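 active means activation of at least 50%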
bGal counter = E. coli beta-galactosidase enzyme inhibition, confirmation, counter-screen for EBI2 antagonist project, biochemical, luminescence, single concentration. AID 652176, 2013. 2,400 compounds, 1% hits. shares compounds with EBI2 block. inhibition, % at 5 µM. purified beta-galactosidase, luminescent Galacton Star, 15 min;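 active means replicate-average signal at least 3 plate SD below neutral wells, shown as high inhibition, flagging enzyme-inhibiting false positives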;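 further: higher means stronger loss of beta-gal luminescence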
A number is an active result; 0 = inactive; ? = inconclusive; - = no result given.

SMILES | EBI2 block | TIM10 inh | SKKanGAS inh | tim23-1 inh | tim10-1 inh | PfHsp90 yeast 2 | EBI2 conf | EBI2 ag | bGal counter
CC(C)N(C)c1ncnc2c1ncn2[C@H]1CN(Cc2ccc(F)cc2)C[C@@H](CO)O1 | 67.5 | - | - | - | - | - | 63.0 | 0 | 0
Cc1ccc(/C=[N+](/C)[O-])cc1 | 0 | 0 | 0 | 0 | 0 | 0 | - | - | -
O=C(NCc1ccccc1)c1ccc(C(=O)NCc2ccccc2)cc1 | 47 | - | - | - | - | 0 | 0 | 0 | 0
CCN(Cc1ccccc1)C(=O)CCS(=O)(=O)c1ccc2c(c1)NC(=O)CO2 | 0 | 0 | 0 | 0 | 0 | 0 | - | - | -
Cn1cccc1-c1nc2ccccc2[nH]1 | 0 | 0 | 0 | 0 | 0 | 0 | - | - | -
CCOC(=O)C1CN(S(=O)(=O)c2ccc(C)cc2)CCN1S(=O)(=O)c1ccc(C)cc1 (stereo not drawn) | 44 | 0 | 0 | 0 | 0 | 0 | 0 | 0 | 0
O=C(c1cc(-c2ccc(O)cc2)on1)N1CCN(c2ccccc2)CC1 | 0 | 0 | 0 | 0 | 0 | 0 | - | - | -
O=C(Nc1nnc(C2=COCCO2)o1)c1ccc(S(=O)(=O)N2CCOCC2)cc1 | 0 | 0 | 0 | 0 | 0 | 0 | - | - | -
CCOc1ccc(N2C(=O)CC(N3CCC(O)(c4ccc(Br)cc4)CC3)C2=O)cc1 (stereo not drawn) | 0 | 0 | 0 | 0 | 0 | ? | - | - | -
CCOC(=O)Cn1cc(/C=C/[N+](=O)[O-])c2ccccc21 | 0 | 0 | 0 | 0 | 0 | 0 | - | - | -
COc1ccc(NS(=O)(=O)c2ccc(/C=C/C(=O)O)cc2)cc1S(=O)(=O)N1CCOCC1 | 0 | 0 | 0 | 0 | 0 | 0 | - | - | -
Cc1cccc(-c2noc(CNC(=O)c3ccc4c(c3)OCO4)n2)c1 | 0 | 0 | 0 | 0 | 0 | 0 | - | - | -
Cc1nc2ccccc2n1-c1ccccc1 | 0 | 0 | 0 | 0 | 0 | 0 | - | - | -
CCN(CC)c1ccc(/C=N/NC(=O)Nc2ccccc2)cc1 | 39.7 | 0 | 0 | 0 | 0 | 0 | 52.2 | 0 | 0
Oc1c(Cl)cccc1C=Nc1cc(C(F)(F)F)ccc1N1CCCC1 | 0 | 0 | 0 | 0 | 0 | 0 | - | - | -
O=C(Nc1ccc2c(c1)Cc1ccccc1-2)c1cc2ccccc2o1 | 0 | 0 | 0 | 0 | 0 | 0 | - | - | -
CCCCn1nnnc1C(c1ccccc1)N1CCN(C/C=C/c2ccccc2)CC1 (stereo not drawn) | 46 | - | - | - | - | - | 0 | 0 | 0
C/C(=N\NC(=S)NCc1ccccc1)c1cccs1 | 0 | 0 | 0 | 0 | 0 | 0 | - | - | -
Cc1ccc(C)c(S(=O)(=O)N2CCN(CC(=O)Nc3ccc4c(c3)CCC4)CC2)c1 | 47 | 0 | 0 | 0 | 0 | 0 | 0 | 0 | 0
OC[C@@H]1CN(Cc2cccc(C(F)(F)F)c2)C[C@H](n2cnc3c(NC4CC4)ncnc32)O1 | 64.8 | - | - | - | - | - | 61.6 | 0 | 0
COc1cc(C#Cc2c(-c3cncn3C)n(C)c3ccc(-c4cc(OC)c(OC)c(OC)c4)cc23)cc(OC)c1 | 49.6 | 0 | - | 0 | 0 | 0 | 0 | 0 | 0
CC(C)c1ccc(Nc2nc(Cl)nc(Cl)n2)cc1 | 0 | 0 | 0 | 0 | 0 | 0 | - | - | -
CCOc1cc(/C=C2/SC(=Nc3ccccc3)N(Cc3cccnc3)C2=O)ccc1OCC#N | 48 | 0 | 0 | 0 | 0 | 0 | 0 | 0 | 0
COc1cc(-c2csc(CCn3nc(C)cc3C)n2)cc(OC)c1OC | 0 | 0 | 0 | 0 | 0 | 0 | - | - | -
CC(=O)N1CCN(CC(=O)Nc2cc(S(=O)(=O)N3CCOCC3)ccc2C)CC1 | 0 | 0 | 0 | 0 | 0 | - | - | - | -
SMILES | EBI2 block | TIM10 inh | SKKanGAS inh | tim23-1 inh | tim10-1 inh | PfHsp90 yeast 2 | EBI2 conf | EBI2 ag | bGal counter
CC1Nc2ncnc(N3CCN(c4ccccc4)CC3)c2N(Cc2ccc(Cl)cc2)C1=O (stereo not drawn) | 48 | 0 | 0 | 0 | 0 | 0 | 62 | 0 | 49
Cc1cc(NC(=O)c2cccs2)n(-c2nc3ccccc3[nH]2)n1 | 0 | 0 | 0 | 0 | 0 | 0 | - | - | -
CC(C)Nc1ncnc2c1ncn2[C@H]1CN(Cc2ccc(-c3ccccc3)cc2)C[C@@H](CO)O1 | 44.1 | - | - | - | - | - | 0 | 0 | 0
Cc1ccc(S(=O)(=O)N2CC3=C(C2)C2CC2(C)C3)cc1 (stereo not drawn) | 0 | - | - | - | - | - | - | - | -
COc1ccc(OCCN2CCC(C(=O)NC(c3ccc(Cl)cc3)c3ncccc3C)CC2)cc1 (stereo not drawn) | 55.0 | - | - | - | - | - | 0 | 0 | 0
O=C(Nc1ccccc1)c1ccsc1 | 0 | 0 | 0 | 0 | 0 | 0 | - | - | -
Cc1cc(N2CCN(C)CC2)nc2ccc(NC(=S)NCCC(C)C)cc12 | 0 | 0 | 0 | 0 | 0 | 0 | - | - | -
COc1ccc(/C=C/c2c(-c3ccc(OC)cc3)sc3ccc(N4CCOCC4)cc23)cc1 | 50.0 | 0 | 0 | 0 | 0 | 0 | 0 | 0 | 0
COc1ccc(OCC(O)CNC(=O)c2ccc(Br)cc2)cc1 (stereo not drawn) | 53.5 | 0 | 0 | 0 | 0 | - | 0 | 0 | 0
CC1(C(=O)Nc2ccc3c(c2)OCCO3)CN(S(C)(=O)=O)CC(=O)N1C1CCCCCC1 (stereo not drawn) | 0 | - | - | - | - | - | - | - | -
CCOc1ccc(NC(=S)N(CCc2ccncc2)C(C)C)cc1 | 51.6 | 0 | 0 | 0 | 0 | 0 | 0 | 0 | 0
CCC1CCCCN1S(=O)(=O)c1ccc(NC(=O)c2snnc2C)cc1 (stereo not drawn) | 0 | 0 | 0 | 0 | 0 | 0 | - | - | -
Cc1nc2ccc(NC(=O)c3cc(S(=O)(=O)N4CCOCC4)ccc3C)cc2s1 | 0 | 0 | 0 | 0 | 0 | 0 | - | - | -
CCOc1ccc(C(=O)Nc2ccccc2N2CCN(C(=O)c3ccccc3)CC2)cc1[N+](=O)[O-] | 0 | 0 | 0 | 0 | 0 | 0 | - | - | -
COc1ccc(-n2c(SCC(=O)NNC(=O)c3ccc(C)cc3)nnc2-c2ccncc2)cc1 | 55 | 0 | 0 | 0 | 0 | 0 | 0 | 0 | 0
CN(CC(=O)Nc1ccc(Cl)cc1)C(=O)c1cccc(S(=O)(=O)N2CCN(Cc3ccccc3)CC2)c1 | 62 | 0 | 0 | 0 | 0 | 0 | 0 | 0 | 0
COC(=O)c1cc(C(=O)Cc2ccccc2)c[nH]1 | - | 0 | 0 | 0 | 0 | - | - | - | -
